Records with an inconclusive call do not appear. Where a call stands in place of a potency, no number is given. A number with no mark means an inactive call. Activity calls are given as the source filed them. Calls come from the whole dose curve; as a rule, active = well fitted curve in the direction sought with a large enough effect; inconclusive = small, poorly fitted or top-dose-only effect, or another doubt; inactive = no such curve, though single readings can be large; an effect the other way counts as inactive or inconclusive.

Assay [1] concerns the target Cellular tumor antigen p53 (Homo sapiens) (UniProt P04637). The assay is described as follows: Primary qHTS for small molecule compounds that upregulate eGFP-tagged delta133p53alpha (in N-terminal) cells. (AID 2060322).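 For activation: cells pre-induced with doxycycline then dosed without doxycycline; series mostly up to about 56 µM.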 Note: nearly all actives have a fitted effect of over 75% in size. Note: potency is the fitted concentration of half-maximal effect. Conditions: NCI-H358 eGFP-delta133p53alpha fluorescence, 24 h; activation: stronger effect = higher value. In a few lines: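 NCI-H358 cells pre-induced 24 h with 10 ng/ml doxycycline for eGFP-delta133p53alpha, plated dox-free and exposed 24 h at 37C to titrated compounds. Fixed, Hoechst-stained; gated GFP peak intensity by laser scanning cytometry, normalized to DMSO (0%) and 57.5 uM 5-azacytidine (100%).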
(In qHTS, concentration-response curves come from the screen itself.)

Assay [2] deals with Aldehyde dehydrogenase, mitochondrial (Homo sapiens) (UniProt P05091). Kind of assay: qHTS for Inhibitors of the Aldehyde Dehydrogenase Family (ALDH2) Primary screen (AID 2061308). Note: nearly all actives have a fitted effect of over 55% in size.

Sequence of Cellular tumor antigen p53 (Homo sapiens) (P04637 whole entry, looked up): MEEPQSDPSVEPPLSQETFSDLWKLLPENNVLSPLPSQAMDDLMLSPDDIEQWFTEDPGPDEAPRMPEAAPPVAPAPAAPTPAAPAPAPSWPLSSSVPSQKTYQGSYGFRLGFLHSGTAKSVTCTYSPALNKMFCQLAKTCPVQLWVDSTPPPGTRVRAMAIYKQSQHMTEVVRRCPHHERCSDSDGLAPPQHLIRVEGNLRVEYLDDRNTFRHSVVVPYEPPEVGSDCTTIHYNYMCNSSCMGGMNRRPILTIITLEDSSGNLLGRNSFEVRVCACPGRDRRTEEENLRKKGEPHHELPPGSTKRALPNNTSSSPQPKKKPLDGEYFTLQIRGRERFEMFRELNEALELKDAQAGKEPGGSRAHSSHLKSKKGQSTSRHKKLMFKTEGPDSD

Consider `COc1cc(/C=C/C(=O)OC(C)(C)C(OC2OC(CO)C(O)C(O)C2O)C(=O)OCc2ccc(OC3OC(CO)C(O)C(O)C3O)cc2)ccc1O` (configuration not stated), for which, in assay [1], the activation is 13.7%. The Potency result in assay [2] is “inactive”.
Take `C=C1CC[C@@H]2[C@](C)(CO)[C@H](O)CC[C@@]2(C)[C@@H]1CC(O)C1=CCOC1=O` (some centres not stated): in assay [1], the activation is -5.34%. For the same molecule, the Potency entry in assay [2] is “inactive”.
As to `COc1cc(C2c3cc4c(c(O)c3CC(CO)C2C(=O)O)OCO4)cc(OC)c1O` (configuration not stated), the activation in assay [1] is 9.82%. For the same molecule, in assay [2], the Potency entry was “inactive”.
For `COc1cc([C@H]2OC[C@](O)(Cc3ccc(O[C@@H]4O[C@H](CO)[C@@H](O)[C@H](O)[C@H]4O)c(OC)c3)[C@@H]2CO)ccc1O`, the activation in assay [1] is -1.53%. Also, the Potency result in assay [2] is “inactive”.
On to `COc1ccc([C@@H]2OC[C@H]3[C@@H]2CO[C@@H]3c2ccc(OC3OC(CO)C(O)C(O)C3O)c(OC)c2)cc1OC` (some centres not stated), for which the activation in assay [1] is 10.7%. For the same molecule, the Potency entry in assay [2] is “inactive”.
Taken in the same sequence, the figures for `COc1cc2c(cc1O)C1(OC)Cc3ccc4c(c3C1N(C)CC2)OCO4` (configuration not stated) were 20.5% and “inactive”.
`C=C[C@@]1(C)C=C2C(=O)C(O)=C3[C@](C)(C(=O)O)CC[C@@H]4C[C@]34[C@]2(O)C(=O)C1`: in assay [1], the Potency was 6.59 µM (active). The Potency entry in assay [2] is “inactive”.
Regarding `COc1cc(CC(COC2OC(CO)C(O)C(O)C2O)c2cc(/C=C/CO)cc(OC)c2O)ccc1O` (configuration not stated), in assay [1], the activation was -6.25%. Also, the Potency result in assay [2] was “inactive”.
In the case of `CN1CCCC1Cc1c[nH]c2ccc(CCS(=O)(=O)c3ccccc3)cc12` (configuration not stated), the activation in assay [1] is 24.3%. Moreover, the Potency entry in assay [2] is “inactive”.
For the molecule `OC[C@H]1O[C@@H](Oc2cc(O)cc(-c3cc4ccc(O[C@@H]5O[C@H](CO)[C@@H](O)[C@H](O)[C@H]5O)cc4o3)c2)[C@H](O)[C@@H](O)[C@@H]1O`, the activation in assay [1] was -14.3%. In assay [2], the Potency result was “inactive”.
With `C[C@@H]1O[C@@H](O[C@H]2[C@H](OC(=O)C34CCC(C)(C)CC3C3=CCC5C6(C)CC(O)C(O[C@@H]7O[C@H](CO)[C@@H](O)[C@H](O)[C@H]7O)C(C)(C(=O)O)C6CCC5(C)C3(CO)CC4)O[C@H](C)[C@H](O)[C@@H]2O)[C@H](O)[C@H](O)[C@H]1O[C@@H]1OC[C@@H](O)[C@H](O)[C@H]1O` (some centres not stated), the activation in assay [1] is -12.5%. For the same molecule, the Potency result in assay [2] was “inactive”.
As to `COc1cc2ncnc(Nc3ccc(O)cc3)c2cc1OC`, the activation in assay [1] is 4.46%. The Potency result in assay [2] was “inactive”.
`CC1(C)CC[C@]2(C(=O)O[C@@H]3O[C@H](CO)[C@@H](O)[C@H](O)[C@H]3O)CC[C@]3(C)C(=CCC4[C@@]5(C)C[C@@H](O)[C@H](O)C(C)(C)C5[C@H](O)C[C@]43C)[C@@H]2[C@@H]1O` (some centres not stated): the activation in assay [1] was -11.5%. The Potency result in assay [2] was “inactive”.
Taken in the same sequence, the figures for `COc1cc(C2Oc3c(OC)cc(/C=C/C(=O)OC[C@H]4O[C@@H](OC(C)(C)C(=O)O)[C@H](O)[C@@H](O)[C@@H]4O)cc3C2CO)ccc1O` (some centres not stated) were -9.16% and “inactive”.
For `O=C(OC[C@@]1(O)CO[C@@H](O[C@H]2[C@H](Oc3ccc(O)cc3)O[C@H](CO)[C@@H](O)[C@@H]2O)[C@@H]1O)c1ccc(O)cc1`, the activation in assay [1] is -19.1%. Besides, the Potency entry in assay [2] is “inactive”.
Turning to `COc1cc(N2CCC(N3CCN(C)CC3)CC2)ccc1Nc1ncc(Cl)c(-c2c[nH]c3ccccc23)n1`, the Potency in assay [1] is 8.49 µM (active). The Potency result in assay [2] was “inactive”.
As to `C=C1CCC2(C(=O)OC3OC(CO)C(O)C(O)C3O)CCC3(C)C(=CCC4C5(C)CCC(OC6OC(CO)C(OC7OC(C)C(O)C(O)C7O)C(OC7OCC(O)C(O)C7O)C6O)C(C)(C)C5CCC43C)C2C1` (configuration not stated), the activation in assay [1] was 14.3%. In assay [2], the Potency result is “inactive”.
Taken in the same sequence, the figures for `Cc1c(C)c(NCC(=O)N(C)C2CCN(Cc3ccc(C(N)=O)cc3)CC2)c(C)c(C)c1N` were 1.43% and “inactive”.
In the case of `C=C1CC[C@@H]2[C@](C)(CO)[C@H](O)CC[C@@]2(C)[C@@H]1/C=C/C1=CCOC1=O`, in assay [1], the activation was -12.2%. In assay [2], the Potency result was “inactive”.
As for `COc1cc(/C=N\NC(=O)c2ccc3c(c2)OCO3)ccc1OCc1ccccc1`, the activation in assay [1] is 2.39%. The Potency result in assay [2] was “inactive”.
For `NC(=O)[C@H](O[C@@H]1O[C@H](CO)[C@@H](O)[C@H](O)[C@H]1O)c1ccccc1`, the activation in assay [1] was 17.9%. In addition, the Potency result in assay [2] is “inactive”.
Consider `O=C(CC1CC(c2ccc(F)cc2F)=NO1)N1CCOCC1` (configuration not stated), for which the activation in assay [1] is 1.43%. Further, the Potency entry in assay [2] is “inactive”.
As for `OC[C@H]1O[C@@H](OCCc2ccccc2)[C@H](O[C@@H]2OC[C@](O)(CO)[C@H]2O)[C@@H](O)[C@@H]1O`, the activation in assay [1] is -4.58%. Further, in assay [2], the Potency entry was “inactive”.
Consider `COC(=O)C1=COC(O[C@@H]2O[C@H](CO)[C@@H](O)[C@H](O)[C@H]2O)C2C(C)C(=O)CC12` (some centres not stated), for which the activation in assay [1] is -1.53%. Moreover, in assay [2], the Potency result is “inactive”.
As for `C=C1C(O)CC2C(C(=O)O)=COC(OC3OC(CO)C(O)C(O)C3OC(=O)/C=C\c3ccc(O)cc3)C12` (configuration not stated), the activation in assay [1] is -22.9%. For the same molecule, the Potency result in assay [2] was “inactive”.
Taken in the same sequence, the figures for `COc1ccc(C)c2sc(NC(=O)c3ccncc3)nc12` were -15.7% and “inactive”.

Source of the values: PubChem BioAssay (NCATS).
